This assay is described as follows: probe aDKK1 binding to arrayed compounds – biochemical, biotinylated probe, 635/667 nm fluorescence, primary screen (AID 1099).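 Also: score merges 667nm spot fluorescence with signal to noise across triplicate slides; reference of the scale not given here.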 Conditions: small-molecule microarray, higher = more signal.
Turning to `COc1ccc(C#Cc2ccc3c(c2)[C@]2(C(=O)N3)[C@H](C(=O)Nc3nc4ccccc4s3)[C@H]3C(=O)O[C@H](c4ccccc4)[C@H](c4ccccc4)N3[C@@H]2c2ccccc2OCCO)cc1`, the composite z-score was determined as 0.243.

Compound `C=CCNC(=O)[C@@H]1[C@H]2C(=O)O[C@H](c3ccccc3)[C@H](c3ccccc3)N2[C@H](c2ccc(OCCO)cc2)[C@@]12C(=O)N(C(=O)OCCOC)c1ccc(C#CCCO)cc12` yielded a composite z-score of -0.0139.

As to `COCC(=C=CC[C@@H](O)c1cccc(OCCO)c1)CCO`, the composite z-score is 0.0771.

Turning to `COCCOC(=O)N1C(=O)[C@@]2(c3cc(C#CC4(O)CCCCCC4)ccc31)[C@H](C(=O)N1CCN(c3ncccn3)CC1)[C@H]1C(=O)O[C@H](c3ccccc3)[C@H](c3ccccc3)N1[C@@H]2c1ccccc1OCCO`, the composite z-score was -0.0139.

As for `[N-]=[N+]=Nc1ccccc1C[C@]1(C(=O)O)N=C(c2ccc(OCCCO)cc2)O[C@H]1c1ccccc1N=[N+]=[N-]`, the composite z-score turned out to be 1.06.

In the case of `NC(=O)NCC#Cc1ccc2c(c1)[C@]1(C(=O)N2)[C@H](C(=O)N2CCN(c3ncccn3)CC2)[C@H]2C(=O)O[C@H](c3ccccc3)[C@H](c3ccccc3)N2[C@@H]1c1ccc(OCCO)cc1`, the composite z-score was determined as 0.23.

Compound `CN(C)C(=O)[C@@]1(Cc2ccccc2)COC(c2ccc(OCCCO)cc2)=N1` came in with a composite z-score of -0.246.

For `CCN(CC)c1ccc(N2CC=CC34O[C@@H]5C=CCCOC(=O)C5[C@H]3C(=O)N(CCO)[C@@H]4C2=O)cc1` (stereo partly specified), the composite z-score is -0.289.

With `C[C@@H]1ON(c2ccc(I)cc2)[C@H](c2ccc(OC(=O)OC(C)(C)C)cc2)[C@H]1C(=O)N1C(=O)OC[C@H]1Cc1ccccc1`, the composite z-score is -0.14.

In the case of `COc1cc(CO)cc(I)c1O[C@H]1C=C(C(=O)NCCO)C[C@@H](NCC2CCCCC2)[C@@H]1O`, the composite z-score was -0.155.

The compound `C=CCNC(=O)[C@@H]1[C@H]2C(=O)O[C@H](c3ccccc3)[C@H](c3ccccc3)N2[C@H](c2ccc(O)cc2)[C@@]12C(=O)Nc1ccc(C#CCC(C(=O)OC)C(=O)OC)cc12` showed a composite z-score of 0.0989.

In turn, `CCOC(=O)C1=C[C@@H](c2ccccc2)N(S(=O)(=O)c2ccc(C)cc2)[C@H]1c1ccccc1` had a composite z-score of 0.0612.

In the case of `[N-]=[N+]=NC[C@H](Cc1ccccc1)NC(=O)c1ccccc1`, the composite z-score was -0.124.

Compound `COc1ccc(C(O)C2C=CC3C(=O)N(c4ccccc4)C(=O)C3N2Nc2ccccc2F)cc1` (stereo unspecified) returned a composite z-score of 0.447.

`C#C[C@@H](CC)O[Si](C#CCCCC#N)(C(C)C)C(C)C` gave a composite z-score of 0.155.

`CCCCCCCCCCC(O)C1C=CC2C(=O)N(C)C(=O)C2N1Nc1cc(OC)c(OC)c(OC)c1` (stereo unspecified) displayed a composite z-score of 0.571.

Compound `C=C[C@H](C)[C@H](OC(=O)Nc1ccc(OC)cc1)c1ccc(OCCO)cc1` returned a composite z-score of -0.115.

Take `COCCOC(=O)N1C(=O)[C@@]2(c3cc(C#CC4(O)CCCCCC4)ccc31)[C@H](c1ccc(OCCO)cc1)N1[C@H](c3ccccc3)[C@H](c3ccccc3)OC(=O)[C@H]1[C@@H]2C(=O)Nc1nc2ccccc2s1`: the composite z-score came out at 0.722.

`O=c1cccc(-c2ccco2)o1` yielded a composite z-score of -0.148.

`CN(C)C(=O)[C@@]1(Cc2ccccc2N=[N+]=[N-])N=C(c2ccc(OCCCO)cc2)O[C@H]1c1ccccc1`: the composite z-score was determined as 0.605.

As for `CC(C)[C@H]1NC(=O)[C@@]23C(=O)N[C@@H](Cc4ccccc4)C2[C@H](C)[C@@]2(C)O[C@H]2C3/C=C/CCC/C=C/CNC(=O)[C@H](Cc2ccccc2)NC1=O` (stereo partly specified), the composite z-score is -0.339.

As for `C=CCC(OC(C)=O)[C@@H]1[C@@H](N(Cc2cc3ccccc3o2)C(=O)c2ccc(-c3ccccc3)cc2)c2cc(OCCCO)ccc2N1C(=O)Cc1ccc(OC)cc1` (stereo partly specified), the composite z-score was -0.102.

The compound `[N-]=[N+]=NCc1ccccc1[C@H]1OC(c2ccc(OCCCO)cc2)=N[C@@]1(CCS(=O)(=O)c1ccccc1)C(=O)NCc1ccccc1` came in with a composite z-score of 1.65.

On to `CC(=O)n1cc(C(O)C2C=CC3C(=O)N(c4ccccc4)C(=O)C3N2Nc2ccc(C(C)C)cc2)c2ccccc21` (stereo unspecified), for which the composite z-score was 0.389.

Turning to `C=C(COC)C(=O)CC[C@H](OC(C)=O)c1ccc(OCCO)cc1`, the composite z-score was -0.0747.

Regarding `Cc1ccccc1C(O)C1C=CC2C(=O)NC(=O)C2N1Nc1ccc(Cl)cc1Cl` (stereo unspecified), the composite z-score came out at 0.629.
